# Sampled rows, rich in hits. Any-hit rate of the full collection: about 3.1%.
# miR122 inh = blocks miR-122 activity in Huh7 sensor cells; Huh7 miR-122 Renilla luciferase sensor, 48 h; neutral wells = 0, positive control = 100; activation (reporter increase), % at 12.5 µM; 340,000 compounds, 0.3% hits; AID 602342;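 active means mean replicate activation score at least 90 and every replicate individually at or above 90; inconclusive means only one of the two criteria met; inactive means neither criterion met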;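 further: higher luciferase means less miR-122 activity so hits act as miR-122 inhibitors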
# INS-1E GSIS act = GLuc luminescence reporter in INS-1E cells, primary screen for activators of glucose-dependent secretion of insulin | INS-1E GLuc reporter insulin secretion, 2-3 h | activation, % at 16.6 µM | 370,000 compounds, 0.61% hits;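 active means lowest replicate activation of at least 40%, so every replicate reaches that level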
# PAX8 reporter = inhibitors of PAX8 transcriptional activity in RMG-I cells; RMG-I TPO-luciferase reporter, SteadyGlo, 24 h; inhibition, % at 12.6 µM; 360,000 compounds, 1.2% hits; AID 652154;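 active means mean replicate inhibition at least 60% with every replicate also reaching 60%; inconclusive means only one of the two criteria is met; inactive means mean below 60% and not all replicates reaching 60%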;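 further: luciferase light reporting Pax8 driven TPO promoter activity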
# EWS-Fli inh = EWS/Fli transcriptional activity inhibition | A673 NR0B1-luciferase reporter, viability-normalised | inhibition, % at 12.6 µM | 350,000 compounds, 0.67% hits;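 active means mean inhibition of at least 50% after viability correction, with every replicate also passing that limit; inconclusive means mean reaches 50% but only one of two replicates passes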;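 further: firefly luciferase signal divided by Alamar Blue viability fluorescence both relative to DMSO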
# Env fusion inh = inhibitors of HIV Env-mediated cell fusion; HeLa-JRFL Env/CEM21 cell fusion, luciferase; inhibition, % at 12.3 µM; 360,000 compounds, 1.1% hits;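 active means mean replicate inhibition score of at least 50 and every replicate individually at or above 50; inconclusive means only one of the two criteria met; inactive means mean below 50 and not all replicates reaching 50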
# Statin myotox sup = suppressors of simvastatin-induced myotoxicity in C2C12 myotubes. rescue of ATP level, % at 7.49 µM. 330,000 compounds, 0.78% hits. ATP luminescence, 48 h; scaled: DMSO 0, geranylgeraniol control 100;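 active means mean ATP rescue above about 67%, or every replicate alone reaching that limit, limit read from the data, passing the limit was not always enough; inconclusive means no clear call, values can overlap the other calls; inactive means mean under the limit and some replicate under it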;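 further: myotubes were challenged with 10 µM simvastatin during compound exposure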
# Hits are given with their value; i = inactive; ? = inconclusive; nt = no result shown; ! = a repeat was not active; [ ] = dose if it differs, or a comment.
SMILES,miR122 inh,INS-1E GSIS act,PAX8 reporter,EWS-Fli inh,Env fusion inh,Statin myotox sup
COc1cccc(NC(=O)N[C@H]2C=C[C@H](CC(=O)N3CCN(C)CC3)O[C@@H]2CO)c1,nt,i,i,i,i,i
C/C(NC(=O)c1cccc(F)c1)=C1/C(=O)C[C@@H]2[C@H]1C2(C)C,i,i,nt,nt,nt,128
CC(C)Cc1nc2oc3c(NCC4CCCO4)ncnc3c2c2c1CCC2 (configuration not stated),i,nt,82,nt,i,i
CCOC(=O)c1[nH]c2cc(OC)c(OC)cc2c1NC(=O)c1ccc2c(c1)OCO2,i,69.0,nt,nt,i,nt
C[C@H]1CN([C@@H](C)CO)C(=O)c2ccccc2-c2ccccc2CO[C@@H]1CN(C)Cc1ccc(Cl)c(Cl)c1,nt,42,i,i,nt,nt
COC(=O)c1cc(Br)c(=O)n(CCN2CCOCC2)c1,i,nt,nt,nt,nt,104.3
C[C@@H]1CN([C@@H](C)CO)S(=O)(=O)c2ccc(-c3cncnc3)cc2O[C@H]1CN(C)Cc1cccnc1,i,i,nt,i,i,i
c1ccc(-c2sc3ccccc3c2-c2ccc(OCCN3CCCCC3)cc2)cc1,i,i,i,i,i,i
C[C@H](CO)N1C[C@H](C)[C@H](CN(C)Cc2ccccc2)OCCCC[C@H](C)Oc2ccc(NC(=O)C3CCCCC3)cc2C1=O,i,i,i,i,i,nt
C=CCNC(=O)c1cc(-c2ccc3c(c2)OCO3)on1,nt,43.3,i,i,i,i
Cc1onc(-c2c(F)cccc2Cl)c1C(=O)Nc1sc2c(c1C(N)=O)CCC2,i,i,nt,nt,62,i
CCN(CC)c1ccc(N=Cc2ccc(N(CC)CC)cc2O)cc1,i,i,nt,nt,i,i
O=C(CN(Cc1ccccc1F)S(=O)(=O)c1ccc(Cl)cc1)NCCC1=CCCCC1,i,nt,i,nt,69,i
COc1ccc(NC(=O)Cn2cnc3c(cnn3-c3ccc(C)c(C)c3)c2=O)c(OC)c1,nt,97,nt,nt,nt,i
C[C@H](CO)N1C[C@H](C)[C@H](CN(C)C(=O)Nc2ccccc2)Oc2ncc(C#CCN(C)C)cc2C1=O,i,i,nt,i,i,i
Cc1cccc(NC(=O)c2ccc(S(=O)(=O)N3CCCCCC3)cc2)n1,i,i,i,i,i,nt
CC(C)[C@@H]1COCc2cn(nn2)CC[C@H](Cc2ccccc2)C(=O)N1,nt,i,i,i,i,nt
COCC(=O)Nc1ccc2c(c1)OC[C@@H](C)N(Cc1ccccc1F)C[C@H](C)[C@@H](OC)CN(C)C2=O,nt,i,nt,i,nt,nt
C/C=C/c1ccc2c(c1)O[C@@H](CN(C)C(=O)NC1CCCCC1)[C@@H](C)CN([C@@H](C)CO)S2(=O)=O,i,i,i,i,i,111
CCC(=O)N1CC2(C1)CN(C(=O)CC)[C@H](CO)c1[nH]c3cc(OC)ccc3c12,nt,i,nt,i,i,nt
O=C(C[C@H]1C[C@H]2c3cc(NC(=O)c4cccnc4)ccc3O[C@H]2[C@H](CO)O1)NCC(F)(F)F,i,i,i,i,i,i
CCCC(=NCCc1c(C)[nH]c2ccccc12)C1=C(O)CC(c2ccccc2)CC1=O (configuration not stated),i,i,nt,nt,nt,nt
CCC(=O)N1CCN(c2ccc(NC(=O)c3ccc([N+](=O)[O-])o3)cc2Cl)CC1,nt,i,99,?,i,nt
CN1[C@@H]2Cn3c(ccc(-c4ccccc4)c3=O)[C@H]1[C@@H](C(=O)NC1CCCCC1)[C@@H]2CO,i,i,89,i,nt,i
CCCN(C(=O)CCc1cn(CCC)c2ccccc12)c1ccc(N(C)c2ccccn2)cc1,nt,nt,i,i,i,nt
SMILES,miR122 inh,INS-1E GSIS act,PAX8 reporter,EWS-Fli inh,Env fusion inh,Statin myotox sup
C[C@@H]1CCCCO[C@@H](CN(C)Cc2ccccc2)[C@@H](C)CN([C@H](C)CO)C(=O)c2cc(NC(=O)Nc3ccc(C(F)(F)F)cc3)ccc2O1,i,i,77,i,i,nt
O=C(C[C@H]1C=C[C@@H](NC(=O)C2CCOCC2)[C@@H](CO)O1)NCc1ccncc1,nt,i,i,i,i,i
O=C1Nc2ccccc2/C1=N\N=C\C1=C(N2CCOCC2)C(=C\c2ccccc2)/CC1,i,nt,nt,nt,64,i
CCCN1[C@@H]2c3ccc(C4=CCCCC4)c(=O)n3C[C@H]1[C@H](CO)[C@H]2C(=O)NCC,i,i,nt,i,nt,i
O=C(c1sccc1-c1ccccc1)N1CCN(S(=O)(=O)c2ccccc2F)CC1,i,i,i,i,65.8,i
C=CC[n+]1c(-c2ccc(C)cc2)csc1Nc1c(C)n(C)n(-c2ccccc2)c1=O,i,i,i,i,i,i
O=C(C1CCC(CNS(=O)(=O)c2cccs2)CC1)N1CCN(c2ccc(Cl)cc2)CC1 (configuration not stated),i,i,68.1,nt,i,i
CSc1nc2ccc(S(=O)(=O)N3CCCCC3)cc2s1,i,i,nt,nt,i,i
O=C(CN(Cc1cccs1)S(=O)(=O)c1ccc(S(=O)(=O)NC2CCCCC2)cc1)Nc1ccccc1,132,i,i,nt,i,nt
CCc1ccc(OCC(=O)NC(=S)Nc2ccc(C(C)=O)cc2)c(Br)c1,i,i,nt,i,nt,i
C[C@@H]1CN([C@H](C)CO)C(=O)c2ccccc2-c2ccccc2CO[C@@H]1CN(C)Cc1cccc(C(F)(F)F)c1,nt,i,nt,i,nt,nt
COc1ccc(C(=O)Nc2sc3c(c2C#N)CCN(C(C)=O)C3)cc1,i,i,i,i,i,i
C[C@H]1CN([C@@H](C)CO)S(=O)(=O)c2ccc(C#Cc3ccccc3F)cc2O[C@H]1CN(C)C(=O)c1ccc2c(c1)OCO2,i,i,89.8,i,i,i
O=C(c1cccc(F)c1)N1CCCc2ccccc21,i,84.1,i,i,i,i

# Screening data from PubChem.
